Among the data in ChEMBL document CHEMBL1961873, “Compounds: GSK PKIS; Assays: Nanosyn kinase panel” (2012) are inhibition values, retold here.

A word on the inhibition: it is the drop in the measured response relative to a control, in per cent.

SMILES strings stand for the structures.

Assay [1] deals with T1, Serine/threonine-protein kinase Nek9 (Homo sapiens) (UniProt Q8TD19).
T1 sequence (whole entry): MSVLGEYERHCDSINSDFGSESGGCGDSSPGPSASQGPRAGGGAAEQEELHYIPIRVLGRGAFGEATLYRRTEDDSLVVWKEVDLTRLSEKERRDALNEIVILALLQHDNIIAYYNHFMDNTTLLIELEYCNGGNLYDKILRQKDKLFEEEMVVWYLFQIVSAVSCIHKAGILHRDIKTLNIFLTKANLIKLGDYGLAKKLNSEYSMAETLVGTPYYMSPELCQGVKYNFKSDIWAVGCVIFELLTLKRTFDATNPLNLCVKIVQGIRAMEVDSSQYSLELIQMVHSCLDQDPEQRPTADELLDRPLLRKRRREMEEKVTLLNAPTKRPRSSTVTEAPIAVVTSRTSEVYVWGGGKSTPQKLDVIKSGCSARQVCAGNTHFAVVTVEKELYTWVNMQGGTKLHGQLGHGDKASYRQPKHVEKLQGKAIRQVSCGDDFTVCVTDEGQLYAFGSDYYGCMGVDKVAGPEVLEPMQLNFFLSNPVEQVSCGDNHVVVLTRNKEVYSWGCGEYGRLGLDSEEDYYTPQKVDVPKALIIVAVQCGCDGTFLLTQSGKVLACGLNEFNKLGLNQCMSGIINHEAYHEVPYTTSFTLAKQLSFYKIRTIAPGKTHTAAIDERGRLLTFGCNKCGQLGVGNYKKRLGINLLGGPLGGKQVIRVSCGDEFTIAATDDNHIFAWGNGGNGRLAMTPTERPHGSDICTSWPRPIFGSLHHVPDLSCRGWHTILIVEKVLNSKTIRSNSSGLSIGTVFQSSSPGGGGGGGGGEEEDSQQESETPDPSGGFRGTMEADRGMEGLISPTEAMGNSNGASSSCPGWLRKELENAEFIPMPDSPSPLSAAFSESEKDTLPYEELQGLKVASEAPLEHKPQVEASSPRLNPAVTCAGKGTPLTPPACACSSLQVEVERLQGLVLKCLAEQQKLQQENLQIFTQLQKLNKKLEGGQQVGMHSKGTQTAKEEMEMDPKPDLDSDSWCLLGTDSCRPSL
The following applies: at 1 µM.

In assay [2] the target is Serine/threonine-protein kinase PLK1 (Homo sapiens) (UniProt P53350). As to conditions: at 0.1 µM.
Sequence of Serine/threonine-protein kinase PLK1 (Homo sapiens) (P53350 whole entry): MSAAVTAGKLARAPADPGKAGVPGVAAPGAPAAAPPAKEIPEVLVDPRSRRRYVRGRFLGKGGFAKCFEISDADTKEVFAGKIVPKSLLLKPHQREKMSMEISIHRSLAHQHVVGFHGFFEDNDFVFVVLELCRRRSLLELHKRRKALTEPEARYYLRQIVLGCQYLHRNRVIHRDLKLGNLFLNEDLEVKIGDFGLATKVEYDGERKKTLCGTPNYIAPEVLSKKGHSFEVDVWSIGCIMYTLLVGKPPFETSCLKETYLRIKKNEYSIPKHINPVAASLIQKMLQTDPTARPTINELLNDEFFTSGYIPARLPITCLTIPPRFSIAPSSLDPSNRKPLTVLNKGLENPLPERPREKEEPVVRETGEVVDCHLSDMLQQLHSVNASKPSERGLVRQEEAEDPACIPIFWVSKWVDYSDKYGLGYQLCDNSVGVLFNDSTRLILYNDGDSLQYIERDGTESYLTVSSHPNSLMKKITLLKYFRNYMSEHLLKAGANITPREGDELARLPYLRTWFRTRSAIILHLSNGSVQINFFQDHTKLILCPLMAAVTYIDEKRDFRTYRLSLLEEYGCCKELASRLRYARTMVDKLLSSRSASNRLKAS
Assay [3] shares this target. The following applies: at 1 µM.
In assay [4] the target is T2, Dual specificity protein kinase TTK (Homo sapiens) (UniProt P33981).
T2 sequence (whole entry): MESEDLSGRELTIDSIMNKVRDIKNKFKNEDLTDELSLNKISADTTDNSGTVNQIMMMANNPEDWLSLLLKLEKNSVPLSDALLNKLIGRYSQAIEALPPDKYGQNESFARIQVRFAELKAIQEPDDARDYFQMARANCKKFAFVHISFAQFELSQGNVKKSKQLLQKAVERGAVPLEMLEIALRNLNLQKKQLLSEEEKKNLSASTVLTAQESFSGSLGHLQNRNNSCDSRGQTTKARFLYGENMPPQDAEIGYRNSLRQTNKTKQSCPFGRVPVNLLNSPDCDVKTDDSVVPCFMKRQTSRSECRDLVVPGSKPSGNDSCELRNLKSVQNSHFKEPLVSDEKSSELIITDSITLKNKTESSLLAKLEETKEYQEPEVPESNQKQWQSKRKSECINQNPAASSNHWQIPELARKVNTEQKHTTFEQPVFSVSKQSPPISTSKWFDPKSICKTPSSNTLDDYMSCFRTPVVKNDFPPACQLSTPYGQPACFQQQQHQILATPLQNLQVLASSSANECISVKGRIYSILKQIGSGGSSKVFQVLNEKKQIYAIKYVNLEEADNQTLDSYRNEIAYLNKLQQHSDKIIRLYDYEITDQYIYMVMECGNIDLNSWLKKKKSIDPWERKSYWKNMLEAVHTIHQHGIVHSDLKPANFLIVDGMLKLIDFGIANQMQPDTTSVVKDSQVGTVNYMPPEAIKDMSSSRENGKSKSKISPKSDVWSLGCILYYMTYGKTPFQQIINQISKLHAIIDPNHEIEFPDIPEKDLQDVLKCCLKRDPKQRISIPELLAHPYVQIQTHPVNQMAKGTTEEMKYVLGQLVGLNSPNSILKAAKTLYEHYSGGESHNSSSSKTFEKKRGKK
The following applies: at 0.1 µM.

The subject of assay [5] is T3, Receptor-type tyrosine-protein kinase FLT3 (Homo sapiens), P36888 [D835Y].
T3 sequence (whole entry): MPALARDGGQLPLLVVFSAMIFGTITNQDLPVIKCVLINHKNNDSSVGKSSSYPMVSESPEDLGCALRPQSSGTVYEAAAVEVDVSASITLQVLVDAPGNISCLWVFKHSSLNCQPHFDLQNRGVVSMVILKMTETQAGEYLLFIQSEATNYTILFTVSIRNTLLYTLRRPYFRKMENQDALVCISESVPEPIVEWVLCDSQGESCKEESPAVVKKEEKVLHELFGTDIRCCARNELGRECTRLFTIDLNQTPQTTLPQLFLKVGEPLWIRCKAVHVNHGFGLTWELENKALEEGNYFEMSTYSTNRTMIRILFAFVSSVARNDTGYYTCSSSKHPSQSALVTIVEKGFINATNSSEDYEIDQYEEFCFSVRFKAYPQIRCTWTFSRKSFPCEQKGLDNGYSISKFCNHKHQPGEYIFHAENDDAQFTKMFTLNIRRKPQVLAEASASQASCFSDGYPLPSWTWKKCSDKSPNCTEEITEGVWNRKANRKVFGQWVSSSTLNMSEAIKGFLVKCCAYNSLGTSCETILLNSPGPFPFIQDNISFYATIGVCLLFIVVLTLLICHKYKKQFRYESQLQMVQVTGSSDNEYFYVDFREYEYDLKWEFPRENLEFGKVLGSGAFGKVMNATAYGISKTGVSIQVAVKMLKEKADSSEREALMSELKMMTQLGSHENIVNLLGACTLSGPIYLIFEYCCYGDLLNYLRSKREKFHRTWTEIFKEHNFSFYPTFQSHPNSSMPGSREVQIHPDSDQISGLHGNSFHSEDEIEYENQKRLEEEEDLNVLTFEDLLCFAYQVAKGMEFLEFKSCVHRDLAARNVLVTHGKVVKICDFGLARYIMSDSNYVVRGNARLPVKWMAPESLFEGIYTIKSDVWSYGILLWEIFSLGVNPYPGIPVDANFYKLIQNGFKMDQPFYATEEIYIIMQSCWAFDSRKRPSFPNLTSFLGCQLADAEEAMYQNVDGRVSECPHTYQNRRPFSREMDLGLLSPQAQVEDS
As to conditions: at 1 µM.

Assay [6] deals with Vascular endothelial growth factor receptor 3 (Homo sapiens) (UniProt P35916). The following applies: at 0.1 µM.
Assay [7] has as its target Macrophage colony-stimulating factor 1 receptor (Homo sapiens) (UniProt P07333). The following applies: at 0.1 µM.
Assay [8] shares this target. As to conditions: at 1 µM.
The target in assay [9] is Tyrosine-protein kinase Fyn (Homo sapiens) (UniProt P06241). As to conditions: at 0.1 µM.
Sequence of Tyrosine-protein kinase Fyn (Homo sapiens) (P06241 2-537 limits assumed): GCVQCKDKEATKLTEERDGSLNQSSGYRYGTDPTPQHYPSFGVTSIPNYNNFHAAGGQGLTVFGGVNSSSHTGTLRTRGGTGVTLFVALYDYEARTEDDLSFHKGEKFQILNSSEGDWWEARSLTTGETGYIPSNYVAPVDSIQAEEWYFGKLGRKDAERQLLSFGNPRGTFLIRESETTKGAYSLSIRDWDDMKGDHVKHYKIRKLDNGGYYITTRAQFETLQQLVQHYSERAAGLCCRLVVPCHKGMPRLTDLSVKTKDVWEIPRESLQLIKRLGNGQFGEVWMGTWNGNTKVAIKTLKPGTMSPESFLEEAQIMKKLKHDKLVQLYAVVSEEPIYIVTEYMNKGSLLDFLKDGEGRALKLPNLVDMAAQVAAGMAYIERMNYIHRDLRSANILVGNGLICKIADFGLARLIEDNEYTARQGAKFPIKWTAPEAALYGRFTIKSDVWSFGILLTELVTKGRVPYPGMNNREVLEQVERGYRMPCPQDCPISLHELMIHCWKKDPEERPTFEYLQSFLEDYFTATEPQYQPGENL
Assay [10] shares this target. The following applies: at 1 µM.
In assay [11] the target is Tyrosine-protein kinase HCK (Homo sapiens) (UniProt P08631). As to conditions: at 0.1 µM.
Sequence of Tyrosine-protein kinase HCK (Homo sapiens) (P08631 2-526 limits assumed): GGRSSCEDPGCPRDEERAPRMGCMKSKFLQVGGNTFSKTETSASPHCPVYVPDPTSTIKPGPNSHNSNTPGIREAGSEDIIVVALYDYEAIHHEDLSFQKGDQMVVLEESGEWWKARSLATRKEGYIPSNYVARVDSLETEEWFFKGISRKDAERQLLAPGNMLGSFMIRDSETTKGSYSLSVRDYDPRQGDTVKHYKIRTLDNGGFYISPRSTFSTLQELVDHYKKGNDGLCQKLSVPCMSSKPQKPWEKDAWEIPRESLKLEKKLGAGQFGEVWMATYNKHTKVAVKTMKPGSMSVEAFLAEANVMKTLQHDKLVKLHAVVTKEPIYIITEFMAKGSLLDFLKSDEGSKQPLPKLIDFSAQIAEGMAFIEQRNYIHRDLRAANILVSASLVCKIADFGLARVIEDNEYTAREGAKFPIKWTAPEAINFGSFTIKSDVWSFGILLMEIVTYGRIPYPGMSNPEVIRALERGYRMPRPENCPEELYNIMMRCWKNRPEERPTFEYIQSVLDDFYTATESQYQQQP
Assay [12] shares this target. As to conditions: at 1 µM.
Assay [13] deals with Insulin-like growth factor 1 receptor (Homo sapiens) (UniProt P08069). The following applies: at 0.1 µM.
Sequence of Insulin-like growth factor 1 receptor (Homo sapiens) (P08069 31-736 limits assumed): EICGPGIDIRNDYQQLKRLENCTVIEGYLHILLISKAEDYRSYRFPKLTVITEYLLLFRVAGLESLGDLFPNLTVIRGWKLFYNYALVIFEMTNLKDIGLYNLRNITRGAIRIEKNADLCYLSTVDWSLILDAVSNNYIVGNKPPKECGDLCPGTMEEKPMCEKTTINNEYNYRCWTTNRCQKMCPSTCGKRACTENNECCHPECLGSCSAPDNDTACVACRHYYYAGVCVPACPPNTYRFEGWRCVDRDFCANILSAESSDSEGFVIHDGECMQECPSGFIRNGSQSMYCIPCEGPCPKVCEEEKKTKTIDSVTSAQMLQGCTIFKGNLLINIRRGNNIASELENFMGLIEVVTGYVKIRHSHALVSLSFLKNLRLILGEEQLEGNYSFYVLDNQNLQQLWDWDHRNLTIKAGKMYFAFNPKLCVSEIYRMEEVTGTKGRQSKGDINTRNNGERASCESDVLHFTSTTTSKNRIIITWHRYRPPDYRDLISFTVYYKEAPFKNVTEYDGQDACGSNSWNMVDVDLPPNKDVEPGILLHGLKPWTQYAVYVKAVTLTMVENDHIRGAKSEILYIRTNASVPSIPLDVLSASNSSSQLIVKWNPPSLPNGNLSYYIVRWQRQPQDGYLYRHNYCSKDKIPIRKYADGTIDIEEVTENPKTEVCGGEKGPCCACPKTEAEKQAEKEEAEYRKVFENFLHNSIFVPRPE
Sequence of Insulin-like growth factor 1 receptor (Homo sapiens) (P08069 741-1367 limits assumed): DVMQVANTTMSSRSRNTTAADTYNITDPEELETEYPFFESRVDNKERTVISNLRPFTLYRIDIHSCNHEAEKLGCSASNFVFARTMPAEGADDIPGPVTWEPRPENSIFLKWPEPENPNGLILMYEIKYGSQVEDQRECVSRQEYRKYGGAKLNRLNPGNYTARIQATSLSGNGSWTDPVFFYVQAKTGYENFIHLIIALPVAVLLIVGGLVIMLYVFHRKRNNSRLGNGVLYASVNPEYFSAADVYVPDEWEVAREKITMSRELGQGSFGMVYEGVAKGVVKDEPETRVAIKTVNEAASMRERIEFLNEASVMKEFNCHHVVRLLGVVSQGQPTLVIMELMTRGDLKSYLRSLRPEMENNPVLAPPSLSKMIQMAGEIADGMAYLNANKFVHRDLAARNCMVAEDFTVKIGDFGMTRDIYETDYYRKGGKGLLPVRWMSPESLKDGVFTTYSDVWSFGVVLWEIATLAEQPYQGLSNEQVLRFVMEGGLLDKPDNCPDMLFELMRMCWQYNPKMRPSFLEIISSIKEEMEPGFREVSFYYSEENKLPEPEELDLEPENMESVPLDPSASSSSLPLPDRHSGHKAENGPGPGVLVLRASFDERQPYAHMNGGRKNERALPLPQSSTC
Assay [14] has the same target. As to conditions: at 1 µM.
The target of assay [15] is Insulin receptor (Homo sapiens) (UniProt P06213). As to conditions: at 0.1 µM.
For assay [16] the target is unchanged. As to conditions: at 1 µM.
Assay [17] concerns the target Insulin receptor-related protein (Homo sapiens) (UniProt P14616). The following applies: at 0.1 µM.
Assay [18] shares this target. The following applies: at 1 µM.
The target in assay [19] is T4, Tyrosine-protein kinase ITK/TSK (Homo sapiens) (UniProt Q08881).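 Also: mean percent inhibition of ITK from the GSK PKIS screen.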
T4 sequence (whole entry): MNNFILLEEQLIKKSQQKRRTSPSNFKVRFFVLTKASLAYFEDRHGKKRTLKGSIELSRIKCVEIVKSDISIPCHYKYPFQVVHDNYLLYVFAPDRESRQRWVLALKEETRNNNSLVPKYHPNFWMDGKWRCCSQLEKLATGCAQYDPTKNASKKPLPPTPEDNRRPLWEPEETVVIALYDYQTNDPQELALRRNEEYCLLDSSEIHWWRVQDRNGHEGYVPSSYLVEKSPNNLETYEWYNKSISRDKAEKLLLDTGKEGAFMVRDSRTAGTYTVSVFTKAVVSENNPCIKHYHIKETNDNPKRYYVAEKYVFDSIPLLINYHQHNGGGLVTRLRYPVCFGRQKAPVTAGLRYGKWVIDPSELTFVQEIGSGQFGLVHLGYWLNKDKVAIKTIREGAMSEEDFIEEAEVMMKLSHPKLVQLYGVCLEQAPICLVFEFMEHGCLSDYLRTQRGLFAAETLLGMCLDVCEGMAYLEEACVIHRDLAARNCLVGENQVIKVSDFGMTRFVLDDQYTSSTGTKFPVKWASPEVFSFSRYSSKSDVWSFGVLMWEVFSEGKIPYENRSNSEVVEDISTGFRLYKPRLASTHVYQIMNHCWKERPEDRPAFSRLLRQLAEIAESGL
The following applies: at 0.1 µM.

Assay [20] addresses Vascular endothelial growth factor receptor 3 (Homo sapiens) (UniProt P35916). As to conditions: at 1 µM.

Sequence of Insulin receptor-related protein (Homo sapiens) (P14616 27-742 limits assumed): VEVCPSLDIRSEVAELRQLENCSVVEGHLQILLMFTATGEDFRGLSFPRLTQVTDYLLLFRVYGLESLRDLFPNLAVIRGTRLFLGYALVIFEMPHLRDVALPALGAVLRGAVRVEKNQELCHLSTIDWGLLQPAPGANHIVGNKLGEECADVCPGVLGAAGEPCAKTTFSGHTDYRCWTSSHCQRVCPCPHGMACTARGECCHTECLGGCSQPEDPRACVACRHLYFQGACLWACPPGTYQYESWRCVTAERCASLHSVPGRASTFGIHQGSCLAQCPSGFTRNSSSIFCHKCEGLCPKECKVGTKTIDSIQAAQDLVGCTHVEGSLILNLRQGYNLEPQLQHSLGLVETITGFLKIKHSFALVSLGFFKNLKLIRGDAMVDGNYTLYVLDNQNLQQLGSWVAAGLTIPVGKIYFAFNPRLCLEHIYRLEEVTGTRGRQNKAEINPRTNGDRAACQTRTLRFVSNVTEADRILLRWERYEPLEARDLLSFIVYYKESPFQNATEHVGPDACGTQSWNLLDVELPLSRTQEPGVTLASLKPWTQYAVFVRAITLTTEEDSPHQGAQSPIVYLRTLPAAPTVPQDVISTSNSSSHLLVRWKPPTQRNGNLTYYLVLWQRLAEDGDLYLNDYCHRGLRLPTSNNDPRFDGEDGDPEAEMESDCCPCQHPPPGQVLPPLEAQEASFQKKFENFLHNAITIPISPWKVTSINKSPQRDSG
Sequence of Insulin receptor-related protein (Homo sapiens) (P14616 747-1297 limits assumed): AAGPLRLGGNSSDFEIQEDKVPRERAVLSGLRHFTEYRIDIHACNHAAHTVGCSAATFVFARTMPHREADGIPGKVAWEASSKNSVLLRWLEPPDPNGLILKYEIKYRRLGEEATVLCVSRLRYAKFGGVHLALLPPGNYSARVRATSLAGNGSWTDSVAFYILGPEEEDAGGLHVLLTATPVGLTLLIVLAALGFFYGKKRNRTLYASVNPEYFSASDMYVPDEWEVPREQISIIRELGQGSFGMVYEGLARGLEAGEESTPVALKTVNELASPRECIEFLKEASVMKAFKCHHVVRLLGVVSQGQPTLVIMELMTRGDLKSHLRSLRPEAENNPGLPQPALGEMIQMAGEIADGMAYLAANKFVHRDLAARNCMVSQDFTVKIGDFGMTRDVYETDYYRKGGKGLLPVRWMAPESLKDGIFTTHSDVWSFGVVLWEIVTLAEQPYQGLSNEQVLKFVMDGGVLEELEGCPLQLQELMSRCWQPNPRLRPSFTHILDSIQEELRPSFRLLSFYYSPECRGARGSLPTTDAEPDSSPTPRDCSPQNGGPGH

For the molecule `Fc1ccc(-c2nc3n(c2-c2ccncc2)CCS3)cc1`, the inhibition in assay [1] is 6.52%; in [2], 3.85%; in [3] it was 4.09%; in [4] it was 6.93%; in assay [5], -0.91%; in assay [6] it was -8.43%. Moreover, the inhibition in assay [7] was 0.95%; in assay [8] it was 1.38%; in assay [9], 0.03%; in assay [10], -3.64%; in assay [11] it was 4.65%; in assay [12], 7.02%. In addition, the inhibition in assay [13] was -2.12%; in assay [14], -4.05%; in [15] it was 7.27%; in assay [16], 5.39%; in assay [17] it was 2.11%; in assay [18], 1.09%. Besides, the inhibition in assay [19] is -1.96%.
Turning to `NC(=O)c1ccc(Oc2nccc(-c3c(-c4ccc(F)cc4)ncn3C3CCNCC3)n2)cc1`, the inhibition in assay [1] is 4.67%; in assay [2], 5.93%; in [3], 9.34%; in [4] it was 8.68%; in [5] it was 1.08%; in assay [6], 7.32%. The inhibition is 4.57% in assay [20]; 5.61% in assay [7]; 6.15% in assay [8]; 2.66% in assay [9]; 3.44% in [10]; 6.86% in [11]. In addition, the inhibition in [12] turned out to be 8.21%; in assay [13] it was 5.51%; in [14], 7.32%; in [15] it was 7.88%; in assay [16], 6.48%; in [17], 3.06%. The values for the inhibition in [18] and in [19] were 4.99% and 3.1%, respectively.
Consider `CS(=O)(=O)CCNCc1ccc(-c2ccc3ncnc(Nc4ccc(OCc5ccccc5)c(Br)c4)c3c2)o1`, for which the inhibition in assay [1] is 5.79%; in assay [2] it was 3.69%; in [3] it was 3.81%; in assay [4] it was 11.1%; in assay [5], -0.11%; in assay [6], -7.55%. Moreover, the inhibition in [20] was -9.98%; in [7] it was -1.9%; in assay [8] it was 6.06%; in assay [9], -0.04%; in assay [10] it was 1.37%; in assay [11] it was 7.33%. Moreover, the inhibition in assay [12] is 10.2%; in assay [14] it was -5.4%; in assay [15], 2.87%; in assay [16], 1.17%; in [17], 2.56%; in [18] it was 2.95%. In [19], the inhibition was -4.12%.
